The text below walks through data of the supplement of paper PMC13380429.

Assay [1] relates to Vero E6 infected with SARS-CoV-2. The experiment in a line: morphology score (similarity to uninfected cells); higher = more like uninfected cells. Particulars: 24 h.
Assay [2] has the same test system. Kind of assay: SARS-CoV-2 infection rate relative to infected DMSO; higher = more infection, active = 60 or less. Particulars: 24 h.

In assay [1], `C(=C\c1ccccc1)/CN1CCN(CCOC(c2ccccc2)c2ccccc2)CC1` (10 µM) came in with a morphology score of 0.33. Moreover, in assay [2], the SARS-CoV-2 infection rate is 82.5% (inactive).

For the molecule `O=C1CCc2ccc(OCCCCN3CCN(c4cccc(Cl)c4Cl)CC3)cc2N1` [aripiprazole] (10 µM), the morphology score in assay [1] is -0.0119. Moreover, the SARS-CoV-2 infection rate in assay [2] was 103% (inactive).

Regarding `C[C@]12CC[C@@H](O)C[C@H]1CC[C@@H]1[C@@H]2CC[C@]2(C)C(=O)CC[C@@H]12` [3-alpha-hydroxy-5-beta-androstan-17-one] (10 µM), the morphology score in assay [1] was 0.223. Also, the SARS-CoV-2 infection rate in assay [2] was 102% (inactive).

For the molecule `NS(=O)(=O)c1cc2c(cc1Cl)NC(C(Cl)Cl)NS2(=O)=O` (centres undefined) [trichlormethiazide] (10 µM), the morphology score in assay [1] amounted to 0.0616. The SARS-CoV-2 infection rate in assay [2] is 100% (inactive).

On to `O=C(OCCO)c1ccccc1O` [2-hydroxyethyl-salicylate] (10 µM), for which the morphology score in assay [1] was -0.198. In assay [2], the SARS-CoV-2 infection rate is 108% (inactive).

In turn, `O=C(O)C(=O)CBr` [3-bromopyruvate] (10 µM) gave a morphology score in assay [1] of -0.102. In addition, in assay [2], the SARS-CoV-2 infection rate was 111% (inactive).

As for `CO[C@@H]1[C@@H](OC(N)=O)[C@@H](O)[C@H](Oc2ccc3c(O)c(NC(=O)c4ccc(O)c(CC=C(C)C)c4)c(=O)oc3c2C)OC1(C)C` [novobiocin] (10 µM), the morphology score in assay [1] was 0.165. Moreover, the SARS-CoV-2 infection rate in assay [2] is 95% (inactive).

In assay [1], `CC(C)N(CCCNC(=O)Nc1ccc(C(C)(C)C)cc1)C[C@H]1O[C@@H](n2ccc3c(N)ncnc32)[C@H](O)[C@@H]1O` (10 µM) gave a morphology score of -0.157. Also, in assay [2], the SARS-CoV-2 infection rate was 108% (inactive).

Turning to `COC(=O)N[C@H](C(=O)N1CCC[C@H]1c1nc(-c2ccc3c(c2)O[C@@H](c2ccccc2)n2c-3cc3cc(-c4c[nH]c([C@@H]5CCCN5C(=O)[C@@H](NC(=O)OC)C(C)C)n4)ccc32)c[nH]1)C(C)C` [elbasvir] (10 µM), the morphology score in assay [1] was -0.17. Also, in assay [2], the SARS-CoV-2 infection rate was 120% (inactive).

As to `CCS(=O)(=O)N(C)[C@H]1c2cc(C#N)ccc2OC(C)(C)[C@@H]1O` [chromanol-293B-(-)-[3R,4S]] (10 µM), the morphology score in assay [1] stood at 0.135. Besides, the SARS-CoV-2 infection rate in assay [2] is 104% (inactive).

As for `NC(=O)N1CCC(CC(=O)N2CCC([C@H]3c4ncc(Br)cc4CCc4cc(Cl)cc(Br)c43)CC2)CC1` [lonafarnib] (10 µM), the morphology score in assay [1] turned out to be 0.736. Also, the SARS-CoV-2 infection rate in assay [2] was 43.5% (active).

The molecule `Clc1ccc(COC(Cn2ccnc2)c2ccc(Cl)cc2Cl)c(Cl)c1` (centres undefined) [miconazole] (10 µM) gave a morphology score in assay [1] of -0.274. Also, the SARS-CoV-2 infection rate in assay [2] was 118% (inactive).

Molecule `NNC(=O)CSc1nc2scc(-c3ccccc3)c2c(=O)n1-c1ccccc1` (10 µM) returned a morphology score in assay [1] of -0.0192. Further, the SARS-CoV-2 infection rate in assay [2] is 99.5% (inactive).

In the case of `Cc1c(-c2cnccn2)ssc1=S` [oltipraz] (10 µM), in assay [1], the morphology score is -0.0383. Also, the SARS-CoV-2 infection rate in assay [2] was 109% (inactive).

In turn, `C[C@@H](CN(C)C)CN1c2ccccc2Sc2ccccc21` (racemic) [alimemazine] (0.833333 µM) gave a morphology score in assay [1] of -0.144. Besides, the SARS-CoV-2 infection rate in assay [2] is 105% (inactive).

`CC[C@H](C)C(=O)O[C@H]1C[C@@H](C)C=C2C=C[C@H](C)[C@H](CC[C@@H]3C[C@@H](O)CC(=O)O3)[C@H]21` [lovastatin] (10 µM) gave a morphology score in assay [1] of 0.0359. The SARS-CoV-2 infection rate in assay [2] is 110% (inactive).

Regarding `C[C@H]1CN(C[C@H](Cc2ccccc2)C(=O)NCC(=O)O)CC[C@@]1(C)c1cccc(O)c1` [alvimopan] (10 µM), in assay [1], the morphology score was found to be 0.116. Besides, the SARS-CoV-2 infection rate in assay [2] was 106% (inactive).

In assay [1], `CC(C)(O)c1ccn2c(-c3ccc(F)c(-c4ccc(F)cc4C#N)c3)cnc2c1F` (10 µM) yielded a morphology score of -0.0136. Further, in assay [2], the SARS-CoV-2 infection rate is 108% (inactive).

Molecule `C[Se]C[C@H](N)C(=O)O` [Se-methylselenocysteine] (10 µM) showed a morphology score in assay [1] of 0.107. The SARS-CoV-2 infection rate in assay [2] was 102% (inactive).

The molecule `CNCCC(Oc1ccccc1OC)c1ccccc1` (centres undefined) [nisoxetine] (10 µM) displayed a morphology score in assay [1] of 0.135. Besides, the SARS-CoV-2 infection rate in assay [2] is 96.5% (inactive).

`CCCCCC(C)N` (centres undefined) [tuaminoheptane] (10 µM): in assay [1], the morphology score is -0.092. The SARS-CoV-2 infection rate in assay [2] was 109% (inactive).

`CCOc1cccc(NC(=O)c2ccc(N3CCCC3)c(C(F)(F)F)c2)c1` (10 µM) came in with a morphology score in assay [1] of 0.0793. The SARS-CoV-2 infection rate in assay [2] is 102% (inactive).

In assay [1], `Cc1cc2c(OCC(CNC(C)(C)C)OC(=O)c3ccccc3)cccc2[nH]1` (centres undefined) [bopindolol] (10 µM) gave a morphology score of 0.12. Also, in assay [2], the SARS-CoV-2 infection rate was 110% (inactive).

As for `Cc1cc(CN2CCN(c3c(Br)cnc4nc(-c5ccc(N6CCN(C)CC6)cc5)[nH]c34)CC2)no1` (10 µM), in assay [1], the morphology score is 0.247. The SARS-CoV-2 infection rate in assay [2] was 116% (inactive).

In assay [1], `CN(CCOc1ccc(CC2SC(=O)NC2=O)cc1)c1ccccn1` (centres undefined) [rosiglitazone] (10 µM) had a morphology score of 0.279. Moreover, in assay [2], the SARS-CoV-2 infection rate is 92.5% (inactive).

`NC(=O)CN1C=CCC(C(N)=O)=C1` [caricotamide] (10 µM) returned a morphology score in assay [1] of 0.109. For the same molecule, in assay [2], the SARS-CoV-2 infection rate was 106% (inactive).

For `C=C1C(=O)O[C@@H]2[C@H]3O[C@]3(C)CC/C=C(\C)CC[C@@H]12` [parthenolide-(alternate-stereo)] (0.833333 µM), in assay [1], the morphology score was found to be 0.111. Moreover, the SARS-CoV-2 infection rate in assay [2] is 106% (inactive).
